The values that follow come from PubChem BioAssay (Tox21).

Experiment [1] concerns the target Acetylcholinesterase (Homo sapiens) (UniProt P22303). Nature of the experiment: Acetylcholinesterase (AChE) small molecule antagonists: enzyme-based qHTS assay with human liver microsomes (AID 1347399; calls by dose curve; further: nearly all actives have a fitted effect of over 60% in size). The following applies: Potency: qHTS inhibition; outcome: qHTS inhibition. An outline of the steps:
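Recombinant human AChE (50 mU/mL in the enzyme mix) and human liver microsomes (0.25 mg/mL final) were preincubated with compound and NADPH (0.25 mg/mL final) for 30 min at 37 C. Acetylthiocholine/DTNB was then added; thiocholine was read colorimetrically after 10 min at room temperature.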

Experiment [2] can be described thus: qHTS assay for small molecules that induce genotoxicity in human embryonic kidney cells expressing luciferase-tagged ATAD5 (AID 651632). Further: nearly all actives have a fitted effect of over 15% in size. An outline of the steps:
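ATAD5-luc HEK293T, 2,000 cells/well; cpd or DMSO pin-transferred; 16 hr, 37C/5% CO2; Amplite 30 min RT; luminescence.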
A general note: qHTS replaces the single test concentration by a dilution series.

Experiment [3] can be described thus: qHTS assay for small molecule agonists of the p53 signaling pathway - cell viability (AID 651633; calls by dose curve; further: potency means the concentration at half of the fitted maximal effect; nearly all actives have a fitted effect of over 30% in size). An outline of the steps: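 p53RE-bla cells were treated with compound for 16 hours at 37 C. Cytotoxicity was then measured as CellTiter-Glo luminescence after 30 min at room temperature.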
The nature of experiment [4]: qHTS assay for small molecules that induce genotoxicity in human embryonic kidney cells expressing luciferase-tagged ATAD5 - cell viability (AID 651634; calls by dose curve; further: nearly all actives have a fitted effect of over 25% in size). An outline of the steps: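 Fluorescence from CellTiter-Fluor, reporting protease activity within live cells, served as the viability read-out. HEK293T cells carrying luciferase-tagged ATAD5 had been treated with compound for 15.5 hr at 37C.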

Experiment [5] is described as follows: qHTS assay for small molecule disruptors of the mitochondrial membrane potential - cell viability (AID 720634; calls by dose curve;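 further: human HepG2 liver cancer cells; series mostly up to about 83 µM; nearly all actives have a fitted effect of over 20% in size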). The essentials: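 Cells: HepG2, 2,000/well, attached overnight. Compound 1 hr, 37 C/5% CO2. +m-MPI dye, +CellTiter-Glo 30 min RT. Readout: luminescence (ATP).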
Experiment [6] can be described thus: qHTS assay for small molecule disruptors of the mitochondrial membrane potential (AID 720635). Further: potency means the concentration at half of the fitted maximal effect. An outline of the steps:
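HepG2 cells exposed to compound 1 hr at 37C, then Mito-MPS dye 30 min. Ratio read of aggregate (540/590 nm) versus monomer (490/535 nm) fluorescence.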

Experiment [7] is described as follows: qHTS assay to test for compound auto fluorescence at 590 nm (red) in HepG2 cells (AID 720674). An outline of the steps:
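Seeding: 2,000 HepG2 cells/well, MEM/10% FBS, overnight 37 C. Dosing: compound vs DMSO. Incubation: 1 hr, 37 C, 5% CO2. Read: fluorescence 540 ex/590 em, Rose Bengal sodium as red reference.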

Experiment [8] can be described thus: qHTS assay to test for compound auto fluorescence at 535 nm (green) in HepG2 cells (AID 720675).
Experiment [9] can be described thus: qHTS assay to test for compound auto fluorescence at 460 nm (blue) in HEK293 cells (AID 720678). The essentials: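 Blue-channel (Ex/Em 405/460 nm) intensity measured in HEK293 cultures after overnight compound exposure at 37C; signal expressed relative to triamterene. Cells plated 2,000 per well in 10% dialyzed FBS medium and allowed 4-5 hr to attach.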
The nature of experiment [10]: qHTS assay to test for compound auto fluorescence at 590 nm (red) in HEK293 cells (AID 720679). An outline of the steps: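 Red-channel autofluorescence (Ex/Em 540/590 nm; Rose Bengal sodium reference) was measured after overnight 37C, 5% CO2 exposure of attached HEK293 cells, 2,000 per well in medium with 10% dialyzed FBS.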
Experiment [11] is described as follows: qHTS assay to test for compound auto fluorescence at 535 nm (green) in HEK293 cells (AID 720680).
Experiment [12] in a line: qHTS assay to test for compound auto fluorescence at 460 nm (blue) in HEK293 cell free culture (AID 720681). An outline of the steps:
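Compounds were added to cell-free DMEM with 10% FBS and fluorescence read directly. The blue channel used 405 nm excitation and 460 nm emission, with triamterene as the reference fluorophore.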

A short description of experiment [13]: qHTS assay to test for compound auto fluorescence at 535 nm (green) in HEK293 cell free culture (AID 720682). An outline of the steps:
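Fluorescein serves as the green reference fluorophore; each compound's intrinsic emission at 535 nm (excitation 485 nm) is reported as an equivalent amount of that dye, measured in serum-containing DMEM without cells.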

Experiment [14] can be described thus: qHTS assay to test for compound auto fluorescence at 590 nm (red) in HEK293 cell free culture (AID 720683). The essentials:
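Cell-free wells of DMEM with 10% FBS received compound, and intrinsic fluorescence was read at excitation/emission 540/590 nm. Values expressed as equivalence to Rose Bengal sodium.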

Experiment [15] is described as follows: qHTS assay to test for compound auto fluorescence at 590 nm (red) in HepG2 cell free culture (AID 720684). The essentials:
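Compound was pinned into wells holding MEM with 10% FBS and no cells, and red fluorescence was read at Ex/Em 540/590 nm. Signal is expressed as auto fluorescence equivalency relative to Rose Bengal sodium.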

Experiment [16] in a line: qHTS assay to test for compound auto fluorescence at 460 nm (blue) in HepG2 cell free culture (AID 720685). An outline of the steps:
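Compound (23 nL) or DMSO pinned into cell-free MEM with 10% FBS; blue fluorescence read at 405/460 nm excitation/emission, expressed as auto-fluorescence equivalency to triamterene.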

The nature of experiment [17]: qHTS assay to test for compound auto fluorescence at 535 nm (green) in HepG2 cell free culture (AID 720686).
Experiment [18] can be described thus: qHTS assay to test for compound auto fluorescence at 460 nm (blue) in HepG2 cells (AID 720687). The essentials: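 HepG2 cells in MEM with 10% FBS, attached overnight at 37 C, were exposed to compound or DMSO for 1 hr at 37 C, 5% CO2. Blue fluorescence was read at 405/460 nm, with triamterene as reference fluorophore.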
The nature of experiment [19]: qHTS assay to identify small molecule antagonists of the glucocorticoid receptor (GR) signaling pathway - cell viability counter screen (AID 720693). Further: potency means the concentration at half of the fitted maximal effect; nearly all actives have a fitted effect of over 55% in size.
Experiment [20] in a line: qHTS assay for identifying genotoxic compounds that show differential cytotoxicity against isogenic chicken DT40 cell lines with known DNA damage response pathways - wild type cell line (AID 743012). Further: potency means the concentration at half of the fitted maximal effect; nearly all actives have a fitted effect of over 60% in size. An outline of the steps: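 Wild type DT40, 300 cells/well, ~0.5 h settle at 37 C/5% CO2; compounds in DMSO added by pintool; 40 h at 37 C/5% CO2; CellTiter-Glo, 30 min RT; luminescence.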

Experiment [21] is described as follows: qHTS assay for identifying genotoxic compounds that show differential cytotoxicity against isogenic chicken DT40 cell lines with known DNA damage response pathways - Rev3 mutant cell line (AID 743014). Further: potency means the concentration at half of the fitted maximal effect; nearly all actives have a fitted effect of over 55% in size.
The nature of experiment [22]: qHTS assay for identifying genotoxic compounds that show differential cytotoxicity against isogenic chicken DT40 cell lines with known DNA damage response pathways - Rad54/Ku70 mutant cell line (AID 743015). Further: potency means the concentration at half of the fitted maximal effect; nearly all actives have a fitted effect of over 60% in size.
A short description of experiment [23]: qHTS assay to identify small molecule antagonists of the androgen receptor (AR) signaling pathway - cell viability counter screen (AID 743033; further: nearly all actives have a fitted effect of over 45% in size).
A short description of experiment [24]: qHTS assay to identify small molecule antagonists of the androgen receptor (AR) signaling pathway using the MDA cell line - cell viability counter screen (AID 743041; further: nearly all actives have a fitted effect of over 45% in size). The essentials: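 MDA-kb2 AR-luc cells (MMTV-luciferase, AR/GR responsive) treated with compounds plus R1881 agonist for 16 h at 37C. CellTiter-Fluor added at 15.5 h; fluorescence read after 30 min in the same wells.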

Experiment [25] in a line: qHTS assay to identify small molecule antagonists of the thyroid receptor (TR) signaling pathway - cell viability counter screen (AID 743064). Further: potency means the concentration at half of the fitted maximal effect; nearly all actives have a fitted effect of over 50% in size. An outline of the steps:
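Fluorescence from CellTiter-Fluor, added after 23.5 h exposure at 37 °C, reported viability of GH3.TRE-Luc cells co-treated with compound and 1 nM T3. Measured in the same wells as the luciferase TR readout.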

The nature of experiment [26]: qHTS assay to identify small molecule antagonists of the thyroid receptor (TR) signaling pathway (AID 743065). Further: potency means the concentration at half of the fitted maximal effect; nearly all actives have a fitted effect of over 55% in size. An outline of the steps:
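GH3.TRE-Luc rat pituitary cells (two TREs driving luciferase) were dosed with compound, then stimulated with 1 nM T3 (final) for 23.5 h at 37 C. ONE-Glo luminescence was the read-out, with CellTiter-Fluor fluorescence as the cytotoxicity counter-screen.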

Experiment [27] in a line: qHTS assay to identify small molecule antagonists of the estrogen receptor alpha (ER-alpha) signaling pathway - cell viability counter screen (AID 743074; calls by dose curve;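 further: HEK293 cells carrying ER-alpha-UAS-bla reporter stimulated with 17beta-estradiol; potency means the concentration at half of the fitted maximal effect; nearly all actives have a fitted effect of over 45% in size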).
Experiment [28] has as its target Estrogen receptor (Homo sapiens) (UniProt P03372). Nature of the experiment: qHTS assay to identify small molecule agonists of the estrogen receptor alpha (ER-alpha) signaling pathway (AID 743075; calls by dose curve;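 further: HEK293 GripTite cells with ER-alpha and UAS-driven beta-lactamase reporter; potency means the concentration at half of the fitted maximal effect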).
For experiment [29] the target is unchanged. Nature of the experiment: qHTS assay to identify small molecule agonists of the estrogen receptor alpha (ER-alpha) signaling pathway using the BG1 cell line (AID 743079). Further: potency means the concentration at half of the fitted maximal effect; nearly all actives have a fitted effect of over 20% in size.
A short description of experiment [30]: qHTS assay to identify small molecule antagonists of the estrogen receptor alpha (ER-alpha) signaling pathway using the BG1 cell line - cell viability counter screen (AID 743081).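 Further: compound given together with 17beta-estradiol as the ER stimulus; series mostly up to about 70 µM; nearly all actives have a fitted effect of over 45% in size.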
A further experiment concerns the target Aromatase (Homo sapiens) (UniProt P11511). Nature of the experiment: qHTS assay to identify aromatase inhibitors (AID 743083). Further: series mostly up to about 70 µM; nearly all actives have a fitted effect of over 55% in size.
A short description of experiment [31]: qHTS assay to identify aromatase inhibitors - cell viability counter screen (AID 743084).
Experiment [32] addresses Aryl hydrocarbon receptor (Homo sapiens) (UniProt P35869). Nature of the experiment: qHTS assay to identify small molecule that activate the aryl hydrocarbon receptor (AhR) signaling pathway (AID 743085).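 Further: HG2L7.5c1 human HepG2 liver cells with stably integrated DRE-driven firefly reporter; series mostly up to about 70 µM; nearly all actives have a fitted effect of over 15% in size.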 An outline of the steps: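 Cell line HG2L7.5c1 (human hepatoma, 20× DRE-luc). Plated, 5 h 37C, compound/DMSO added, 24 h 37C. CellTiter-Fluor 30 min 37C → fluorescence; then ONE-Glo 30 min RT → luminescence.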

Experiment [33] is described as follows: qHTS assay to identify small molecule that activate the aryl hydrocarbon receptor (AhR) signaling pathway - cell viability counter screen (AID 743086). An outline of the steps: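 HepG2-AhR-luc (HG2L7.5c1) cells, 4000/well, treated 24 h at 37 C with compound; viability measured as CellTiter-Fluor fluorescence after 30 min in the same wells as the luciferase read.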

Experiment [34] has as its target Peroxisome proliferator-activated receptor gamma (Homo sapiens) (UniProt P37231). Nature of the experiment: qHTS assay to identify small molecule agonists of the peroxisome proliferator-activated receptor gamma (PPARg) signaling pathway (AID 743094; active means well fitted activation curve with a large enough effect in the signal ratio in the repeat runs, not every such curve was filed as active; inconclusive means weak or mixed curves, or effect the other way; inactive means no such curve, though single readings can be large or run the other way; the % refers to the signal ratio). An outline of the steps: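 Beta-lactamase FRET fluorescence was the read-out after a 1 h room-temperature substrate step, following 17 h compound treatment at 37C of HEK293H cells expressing a UAS-driven bla reporter responsive to PPARg.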

A number with no mark means an inactive call. Calls of active or inactive are those of the source. Unless noted, the call rests on the fitted dose curve; in most records, active means well fitted curve in the direction sought with a large enough effect in the repeat runs; inconclusive means weak or mixed curves; inactive means no such curve, though single readings can be large; an effect the other way counts as inactive or inconclusive.

Sequence of Estrogen receptor (Homo sapiens) (P03372 whole entry, looked up): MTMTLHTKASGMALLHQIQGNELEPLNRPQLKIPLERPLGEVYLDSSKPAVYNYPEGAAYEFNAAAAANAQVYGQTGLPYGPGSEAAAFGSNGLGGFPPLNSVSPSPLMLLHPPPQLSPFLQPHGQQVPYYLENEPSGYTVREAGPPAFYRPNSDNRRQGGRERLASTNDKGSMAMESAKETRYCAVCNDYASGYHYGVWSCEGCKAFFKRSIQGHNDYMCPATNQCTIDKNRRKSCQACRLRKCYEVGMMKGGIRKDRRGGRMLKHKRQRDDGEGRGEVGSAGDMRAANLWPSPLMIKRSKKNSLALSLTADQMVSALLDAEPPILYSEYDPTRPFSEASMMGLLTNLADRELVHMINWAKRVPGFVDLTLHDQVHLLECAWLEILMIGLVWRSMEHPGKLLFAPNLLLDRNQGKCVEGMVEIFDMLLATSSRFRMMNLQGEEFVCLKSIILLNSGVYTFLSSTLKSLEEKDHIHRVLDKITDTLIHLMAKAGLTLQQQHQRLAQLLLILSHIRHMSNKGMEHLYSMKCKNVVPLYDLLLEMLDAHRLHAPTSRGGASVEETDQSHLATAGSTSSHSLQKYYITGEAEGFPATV
Sequence of Acetylcholinesterase (Homo sapiens) (P22303 whole entry, looked up): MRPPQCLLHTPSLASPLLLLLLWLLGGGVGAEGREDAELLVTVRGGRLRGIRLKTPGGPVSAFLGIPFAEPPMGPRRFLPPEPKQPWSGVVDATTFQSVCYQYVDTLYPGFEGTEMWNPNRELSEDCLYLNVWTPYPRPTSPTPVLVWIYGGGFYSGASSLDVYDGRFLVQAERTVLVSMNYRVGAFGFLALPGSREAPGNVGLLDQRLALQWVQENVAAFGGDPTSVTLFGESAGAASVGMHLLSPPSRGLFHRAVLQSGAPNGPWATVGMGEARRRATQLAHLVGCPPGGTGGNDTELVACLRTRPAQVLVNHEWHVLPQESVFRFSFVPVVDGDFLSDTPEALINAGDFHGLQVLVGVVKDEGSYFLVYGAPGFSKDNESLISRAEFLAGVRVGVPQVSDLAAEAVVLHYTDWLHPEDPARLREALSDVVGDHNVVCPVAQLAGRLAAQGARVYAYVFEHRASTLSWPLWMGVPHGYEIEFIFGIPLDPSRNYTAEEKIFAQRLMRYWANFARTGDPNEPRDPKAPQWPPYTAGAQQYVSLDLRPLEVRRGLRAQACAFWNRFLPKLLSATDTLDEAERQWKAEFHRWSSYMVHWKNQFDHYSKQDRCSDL
Sequence of Peroxisome proliferator-activated receptor gamma (Homo sapiens) (P37231 whole entry, looked up): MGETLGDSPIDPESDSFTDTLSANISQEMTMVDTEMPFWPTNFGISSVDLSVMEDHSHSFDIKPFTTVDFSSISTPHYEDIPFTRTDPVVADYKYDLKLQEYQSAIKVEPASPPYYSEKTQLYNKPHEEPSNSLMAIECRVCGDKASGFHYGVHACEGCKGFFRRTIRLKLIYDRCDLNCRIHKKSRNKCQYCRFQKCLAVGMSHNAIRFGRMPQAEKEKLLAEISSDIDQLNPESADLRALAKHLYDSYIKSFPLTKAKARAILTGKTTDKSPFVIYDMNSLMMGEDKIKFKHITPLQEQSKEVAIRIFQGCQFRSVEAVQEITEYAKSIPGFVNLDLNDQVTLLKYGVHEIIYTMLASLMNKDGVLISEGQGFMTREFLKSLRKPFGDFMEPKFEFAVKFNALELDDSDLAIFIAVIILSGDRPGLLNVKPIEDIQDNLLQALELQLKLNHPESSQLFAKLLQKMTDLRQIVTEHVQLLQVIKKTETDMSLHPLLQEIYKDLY
Sequence of Aromatase (Homo sapiens) (P11511 whole entry, looked up): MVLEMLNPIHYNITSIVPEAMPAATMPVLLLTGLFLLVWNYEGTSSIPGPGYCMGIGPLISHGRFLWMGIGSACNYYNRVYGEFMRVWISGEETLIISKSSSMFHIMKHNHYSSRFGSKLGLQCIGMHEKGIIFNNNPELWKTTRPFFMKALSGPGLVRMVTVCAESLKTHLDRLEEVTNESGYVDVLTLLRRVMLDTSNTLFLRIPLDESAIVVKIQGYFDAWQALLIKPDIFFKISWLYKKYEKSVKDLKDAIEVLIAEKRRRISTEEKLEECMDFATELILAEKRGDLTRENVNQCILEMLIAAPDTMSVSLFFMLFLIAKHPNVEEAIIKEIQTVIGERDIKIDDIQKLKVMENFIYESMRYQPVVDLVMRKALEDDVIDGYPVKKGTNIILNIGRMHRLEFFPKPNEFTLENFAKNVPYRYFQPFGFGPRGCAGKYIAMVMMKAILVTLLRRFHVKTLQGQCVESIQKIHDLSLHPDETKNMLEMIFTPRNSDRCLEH
Sequence of Aryl hydrocarbon receptor (Homo sapiens) (P35869 whole entry, looked up): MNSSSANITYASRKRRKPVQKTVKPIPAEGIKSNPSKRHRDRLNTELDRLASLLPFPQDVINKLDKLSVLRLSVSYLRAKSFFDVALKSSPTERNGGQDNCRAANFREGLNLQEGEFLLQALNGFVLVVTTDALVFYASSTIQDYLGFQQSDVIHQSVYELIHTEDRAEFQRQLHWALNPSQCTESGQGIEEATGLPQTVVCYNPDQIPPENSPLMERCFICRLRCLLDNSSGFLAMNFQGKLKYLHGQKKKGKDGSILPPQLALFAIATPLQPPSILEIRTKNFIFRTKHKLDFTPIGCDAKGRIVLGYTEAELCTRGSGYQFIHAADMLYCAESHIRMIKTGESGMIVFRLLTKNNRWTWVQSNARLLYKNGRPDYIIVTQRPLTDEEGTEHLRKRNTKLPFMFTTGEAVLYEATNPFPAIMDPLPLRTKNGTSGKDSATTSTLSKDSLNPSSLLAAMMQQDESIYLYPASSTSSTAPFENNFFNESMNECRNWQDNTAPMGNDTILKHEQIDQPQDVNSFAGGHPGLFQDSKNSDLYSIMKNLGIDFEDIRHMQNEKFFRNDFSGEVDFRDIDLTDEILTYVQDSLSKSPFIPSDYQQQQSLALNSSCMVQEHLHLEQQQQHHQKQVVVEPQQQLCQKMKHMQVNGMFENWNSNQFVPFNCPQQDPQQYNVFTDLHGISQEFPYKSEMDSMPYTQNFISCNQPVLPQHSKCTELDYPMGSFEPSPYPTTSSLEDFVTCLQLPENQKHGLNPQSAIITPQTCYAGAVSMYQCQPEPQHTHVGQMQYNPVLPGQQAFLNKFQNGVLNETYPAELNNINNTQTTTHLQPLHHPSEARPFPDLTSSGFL

As to `N=C1N=C(N)c2cc3ccccc3cc21`, the Potency result in [1] is “inactive”.
Regarding `C#C[C@]1(OC(=O)CCCCCC)CC[C@H]2[C@@H]3CCC4=CC(=O)CC[C@@H]4[C@H]3CC[C@@]21C`, the outcome in experiment [2], in [5], in [7], in [8], in experiment [9] and in experiment [10] was inactive. For the same compound, the outcome in [11], in experiment [12], in experiment [13], in experiment [14], in experiment [15] and in [16] was inactive. The compound was classed as inactive in [17], in experiment [18], in experiment [24], in experiment [31], in experiment [32] and in [34]. In addition, the Potency in experiment [3] was 29.8 µM (active); in experiment [6] it was 8.41 µM (active); in experiment [19], 21.3 µM (active); in experiment [20], 2.66 µM (active); in [21], 5.96 µM (active); in experiment [22] it was 5.96 µM (active). The Potency in experiment [25] is 11.9 µM (active); in [26], 11.9 µM (active); in experiment [27], 19 µM (active); in [28], 0.338 µM [inconclusive] (active); in [29] it was 0.596 µM (active). Moreover, the Potency result (in [4]; in experiment [23]; in experiment [30]; with Aromatase (Homo sapiens); in [33]) was “inactive” throughout.
